An excerpt weighted towards active compounds, which were near 4.1% of everything screened.
ssDAF-12 act = S. stercoralis DAF-12 nuclear receptor activators, primary screen, cell-based, luminescence, HEK293, GRIP1 co-expression, lit1-tk-luc. Nuclear hormone receptor DAF-12 (Strongyloides stercoralis). HEK293 ssDAF-12/GRIP1 lit1-tk-luc reporter; % of 3 µM dafachronic acid response. activation, % at 6.8 µM. 370,000 tested, 1% active;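 active = activation above the mean over all tested compounds plus 3 SD, cut at about 0.9% in these data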;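 note: 0% = DMSO-only wells and 100% = 3 µM delta7-dafachronic acid wells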
hgDAF-12 ag = H. glycines DAF-12 receptor agonists, primary screen, cell-based, luminescence, HEK293, GAL4 fusion, UAS-luciferase | activation, % at 6.8 µM | AID 687014, 2013 | Nuclear hormone receptor DAF-12 (Heterodera glycines), GAL4 fusion | 370,000 tested, 1.8% active | HEK293 GAL4-hgDAF12 UAS-luciferase reporter, agonist luminescence; normalized to butyrate control;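 active = activation above a cutoff set at the mean of all screened compounds plus 3 SD, cut at about 10% in these data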;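 note: 0% = DMSO wells and 100% = sodium butyrate wells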
DAX1 inh-1 = DAX1 (NR0B1) inhibitors, primary screen, cell-based, HEK293, Gal4-DAX1, luciferase luminescence; 340,000 tested, 0.99% active; AID 504766, 2011; HEK293 Gal4-DAX1 luciferase reporter; Nuclear receptor subfamily 0 group B member 1 (Homo sapiens), P51843; inhibition, % at 6.75 µM;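 active = inhibition above the mean over all tested compounds plus 3 SD, cut at about 4.2% in these data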;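 note: 0% = DAX1-transfected cells with DMSO and 100% = empty-vector control cells with DMSO; inhibition shows as a rise in luminescence from relieved DAX1 repression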
Target sequence (P51843 207-470 limits assumed): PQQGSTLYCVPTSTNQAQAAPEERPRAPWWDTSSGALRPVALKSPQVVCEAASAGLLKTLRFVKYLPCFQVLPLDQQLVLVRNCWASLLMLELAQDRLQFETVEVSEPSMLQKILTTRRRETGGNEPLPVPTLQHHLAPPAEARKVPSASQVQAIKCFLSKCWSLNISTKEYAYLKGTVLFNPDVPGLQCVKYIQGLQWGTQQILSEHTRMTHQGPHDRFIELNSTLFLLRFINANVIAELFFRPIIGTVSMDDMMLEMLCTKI
hcDAF12 agonist = H. contortus DAF-12 nuclear receptor activators, primary screen, cell-based, luminescence, HEK293, lit1-tk-luc reporter | activation, % at 6.8 µM | HEK293 hcDAF-12 lit1-tk-luc reporter; 0% DMSO, 100% Δ7-dafachronic acid | 370,000 tested, 1.4% active;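 active = activation above the mean of all tested compounds plus 3 SD, cut at about 5.5% in these data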;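 note: 100% = response to 3 µM Δ7-dafachronic acid high control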
DAX1 inh-2 = DAX1 (NR0B1) inhibitors on StAR promoter, primary screen, cell-based, luminescence, SF-1 (NR5A1), full-length DAX-1 | HEK293T StAR-luciferase reporter, SF-1/DAX-1 repression relief | inhibition, % at 6.8 µM | 370,000 tested, 1.1% active;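 active = inhibition above the mean over all tested compounds plus 3 SD, cut at about 3.6% in these data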;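 note: 0% = DAX-1 cells with DMSO and 100% = cells lacking DAX-1 with DMSO; higher inhibition means more luminescence from relief of DAX-1 repression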
An asterisk follows results filed as active.

For CN(C(=O)c1cc2sccc2n1C)C1CCCCC1 the results were ssDAF-12 act -0.8, hgDAF-12 ag 11.8*, DAX1 inh-1 1.0, hcDAF12 agonist 2.6 and DAX1 inh-2 1.3.
For COc1ccc(CN2CN3Cc4ccc(C)cc4C3CS2(=O)=O)cc1 (stereo not given) the results were ssDAF-12 act -1.2, hgDAF-12 ag -0.2, hcDAF12 agonist 0.1 and DAX1 inh-2 0.2.
COc1cccc(-c2coc3c(C)c4oc(=O)c(CCC(=O)O)c(C)c4cc23)c1 was read as ssDAF-12 act -1.4, hgDAF-12 ag -5.2, DAX1 inh-1 1.5, hcDAF12 agonist -2.4 and DAX1 inh-2 -0.3.
Screening Brc1ccc(NCc2cccc3ccccc23)nc1 returned ssDAF-12 act -1.4, hgDAF-12 ag -1.3, DAX1 inh-1 -1.2, hcDAF12 agonist -1.6 and DAX1 inh-2 -0.5.
For C=CCN1C(=O)[C@@H](CC(=O)NCc2cccs2)[C@]2(C(=O)OCC)CCCCC/C=C/12 the results were ssDAF-12 act -0.7, hgDAF-12 ag -0.3, hcDAF12 agonist 3.2 and DAX1 inh-2 0.6.
Screening COc1cc(Nc2cc(C)nc3ncnn23)cc(OC)c1OC returned ssDAF-12 act -0.5, hgDAF-12 ag 0.1, DAX1 inh-1 5.5*, hcDAF12 agonist 0.8 and DAX1 inh-2 -0.2.
For COC(=O)C1=C(C)N(Cc2cccc(C(F)(F)F)c2)C(=NCc2cc(OC)c(OC)c(OC)c2)NC1c1cccc(C(F)(F)F)c1 (stereo not given) the results were ssDAF-12 act -0.8, hgDAF-12 ag -2.1, hcDAF12 agonist -1.2 and DAX1 inh-2 -0.9.
For C/C(=N\Nc1ccc(C(F)(F)F)cn1)c1ccncc1 the results were ssDAF-12 act -1.1, hgDAF-12 ag 4.0, DAX1 inh-1 -0.3, hcDAF12 agonist -0.3 and DAX1 inh-2 4.0*.
COc1ccc(/C=N/n2c(C)nc3ccccc3c2=O)cc1 was read as ssDAF-12 act -0.5, hgDAF-12 ag 1.6, DAX1 inh-1 -0.4, hcDAF12 agonist -1.4 and DAX1 inh-2 0.4.
CC(=O)c1ccc(Nc2cnn(C34CC5CC(CC(CC(=O)O)(C5)C3)C4)c(=O)c2Cl)cc1 was read as ssDAF-12 act -1.3, hgDAF-12 ag 2.1, DAX1 inh-1 5.4*, hcDAF12 agonist 1.3 and DAX1 inh-2 -0.3.
CC1C/C(=N/NC(=O)c2cccc(F)c2)c2ccc(O)cc2C1 (stereo not given) was read as ssDAF-12 act -1.4, hgDAF-12 ag 12.8*, DAX1 inh-1 1.6, hcDAF12 agonist 2.6 and DAX1 inh-2 0.2.
Screening Cc1cccc(NC(=S)Nc2ccccn2)c1 returned ssDAF-12 act 1.0*, hgDAF-12 ag 6.6, DAX1 inh-1 5.3*, hcDAF12 agonist 4.7 and DAX1 inh-2 0.6.
Screening NC(=O)c1ccc(Cn2c(C(=O)c3ccc(Cl)cc3)c3ccccc3[n+]2[O-])cc1 returned ssDAF-12 act -0.5, hgDAF-12 ag 0.8, DAX1 inh-1 0.3, hcDAF12 agonist 5.7* and DAX1 inh-2 0.4.
Screening c1ccc(-c2cnc(-c3ccccc3)nc2)cc1 returned ssDAF-12 act 0.7, hgDAF-12 ag 10.6*, DAX1 inh-1 1.9, hcDAF12 agonist 4.8 and DAX1 inh-2 2.3.
O=C1CS/C(=C/C(=O)c2ccccc2)N1 was read as ssDAF-12 act -1.0, hgDAF-12 ag 1.3, DAX1 inh-1 0.3, hcDAF12 agonist -0.7 and DAX1 inh-2 -0.1.
Screening COc1ccc(NC(=O)COC(=O)c2cc(OC)c(OC)c(OC)c2)c([N+](=O)[O-])c1 returned ssDAF-12 act -0.5, hgDAF-12 ag 0.5, DAX1 inh-1 -0.6, hcDAF12 agonist 0.1 and DAX1 inh-2 -0.2.
Screening C=CCNC(=O)c1ccsc1N returned ssDAF-12 act -0.8, hgDAF-12 ag 2.3, hcDAF12 agonist 1.4 and DAX1 inh-2 4.2*.
Cc1ccc(C(=O)N(CCN2CCCCC2)CC2CCCN(C3CCCC3)C2)s1 (stereo not given) was read as ssDAF-12 act -0.2, hgDAF-12 ag 7.4, DAX1 inh-1 0.3, hcDAF12 agonist 2.8 and DAX1 inh-2 4.4*.
COc1ccc(CN(C(=O)c2ccco2)c2ccccc2)cc1 was read as ssDAF-12 act -1.2, hgDAF-12 ag -0.5, DAX1 inh-1 0.2, hcDAF12 agonist 5.9* and DAX1 inh-2 0.1.
COc1ccc(/C=N/NC(=O)C[n+]2ccccc2)c(OC)c1OC was read as ssDAF-12 act -1.7, hgDAF-12 ag -0.8, DAX1 inh-1 -0.1, hcDAF12 agonist -3.9 and DAX1 inh-2 0.1.
`COc1ccc(-c2coc3cc(OC4OC(CO)C(O)C(O)C4O)ccc3c2=O)cc1` (stereo not given) gave ssDAF-12 act 0.4, hgDAF-12 ag 8.7, DAX1 inh-1 1.5, hcDAF12 agonist 1.9 and DAX1 inh-2 2.5.
Screening CC(C)C(NC(=O)C12CC3CC(CC(C3)C1)C2)C(=O)N/N=C/C1=C(N2CCOCC2)C(=C\c2cccc([N+](=O)[O-])c2)/CC1 (stereo not given) returned ssDAF-12 act -0.7, hgDAF-12 ag 0.8, DAX1 inh-1 -0.3, hcDAF12 agonist -0.2 and DAX1 inh-2 -0.8.
`Cc1cc(F)ccc1C(O)c1ncc(-c2ccc3ccccc3c2)[nH]1` (stereo not given) gave ssDAF-12 act -0.2, hgDAF-12 ag -1.1, hcDAF12 agonist -0.8 and DAX1 inh-2 3.7*.
Screening Clc1nccc(NCc2ccccc2)n1 returned ssDAF-12 act -1.9, hgDAF-12 ag 2.3, DAX1 inh-1 1.8, hcDAF12 agonist -2.8 and DAX1 inh-2 0.1.
COc1cc2c(c(OC)c1OC)[C@@]1(c3ccccc3)CCCCC[C@H]1[C@@H]2NC(=O)C(F)(F)F was read as ssDAF-12 act -1.1, hgDAF-12 ag -2.0, hcDAF12 agonist -1.1 and DAX1 inh-2 0.9.
For CCC(C)N(C(=O)CN1C(=O)C2CCCCN2C(=O)c2ccccc21)C(C)CC (stereo not given) the results were ssDAF-12 act -0.7, hgDAF-12 ag -1.3, hcDAF12 agonist -1.6 and DAX1 inh-2 -0.7.
`COC(=O)[C@]12C[C@H](CC(=O)N3CCN(C(=O)c4ccco4)CC3)C(=O)N(CCC3=CCCCC3)C1=C[C@H](C(C)(C)C)O[C@@H]2C` gave ssDAF-12 act -1.2, hgDAF-12 ag 0.9, hcDAF12 agonist 0.9 and DAX1 inh-2 0.9.
For O=C(Nc1ccc(N2CCCCC2)cc1)c1ccc2ccccc2n1 the results were ssDAF-12 act -0.8, hgDAF-12 ag 9.0, DAX1 inh-1 5.5*, hcDAF12 agonist 4.0 and DAX1 inh-2 1.3.
Screening COc1ccc(C(=O)C(=O)N2CCN(C(=O)c3ccccc3C(F)(F)F)CC2)cc1OC returned ssDAF-12 act -1.4, hgDAF-12 ag 0.3, hcDAF12 agonist -0.4 and DAX1 inh-2 0.1.
